HSF1 inh: HSF1 inhibitors in luciferase reporter cells, primary screen, cell-based, NIH3T3, luminescence; NIH3T3-HGL HSE-luciferase, MG132-induced, luminescence 8 h; active compounds read low; activity change, negative = inhibition, % at 7.5 µM (by protocol); 300,000 compounds, 0.77% hits;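 active means more than half of replicate wells show activity change below -50%, luminescence cut by over half; inconclusive means some wells, but at most half, below -50%; inactive means no replicate well below -50%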;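 further: luciferase reports HSF-1 transcriptional activity via heat shock element; 0% = median of DMSO wells and -100% = zero luminescence signal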
HSF-1 act: HSF-1 activators, primary screen, NIH3T3-HGL cells, MG132 stress, luminescence, single point; AID 504408, 2011; 300,000 compounds, 1.7% hits; activation, % at 9 µM; NIH3T3-HGL HSF-1 luciferase reporter, 8 h; 100% = twice DMSO control signal;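 active means mean replicate activation of at least 50% with a set share of replicates each reaching 50%; inconclusive means only one of those two conditions met; inactive means mean below 50% and too few replicates reaching it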;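 further: 0% = median of the neutral control wells and 100% = twice that signal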
esBAF inh: Bmi1 luciferase reporter increase in mESCs, primary screen, esBAF inhibitor project, mouse ES cells, Bmi1 luciferase knock-in, single point; reporter increase, % at 12.5 µM; AID 602393, 2012; 350,000 compounds, 2% hits; 24 h; 100% = twice the neutral-well signal; in the data active means activation above about 40%; inconclusive means no clear call, values can overlap the other calls;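 further: 0% = median of the plate's neutral control wells and 100% = double that signal; a rise in the Bmi1 reporter signal indicates esBAF inhibition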
MITF TRPM1 HTS: activators of MITF-driven TRPM1 promoter reporter, primary screen, cell-based, SK-MEL-5, luciferase, single point | SK-MEL-5 TRPM1-promoter luciferase, 24 h; % of positive control, neutral wells = 0 | activation, % at 12.5 µM | 300,000 compounds, 0.75% hits | AID 588334, 2011;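 active means mean activation of at least 80% with every replicate also reaching 80%; inconclusive means mean reaches 80% but some replicate falls short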;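 further: 0% = neutral control wells and 100% = parthenolide positive control wells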
Wnt bcat act: Wnt/beta-catenin pathway activators, primary screen, cell-based, plate reader, single point; activation, % at 9.35 µM; Wnt/beta-catenin reporter cell assay, activator; 300,000 compounds, 1.2% hits; in the data active means activation above about 30%, passing the limit was not always enough; inconclusive means no clear call, values can overlap the other calls;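 further: 0% = neutral control wells and 100% = positive control wells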
Active calls of the source: *; ? = inconclusive; . = no result shown. Hits are enriched below; roughly 3.8% of the tested compounds scored in any of these assays.

SMILES	HSF1 inh	HSF-1 act	esBAF inh	MITF TRPM1 HTS	Wnt bcat act
COC(=O)C1=CN(Cc2ccc(OC)cc2)C=C(C(=O)OC)C1c1cc(OC)c(OC)c(OC)c1	11	-1	8	19	.
Cc1ccccc1C(=O)N/N=C/c1ccccn1	15	19	.	19	13
CCOC(=O)C1=C(C)N(C[C@@H]2CC[C@@H](Cc3ccc4cc(OC)ccc4c3)O2)C(=O)NC1c1ccc(OC)cc1 (some centres not stated)	.	.	-6	-15	-2
COc1ccc(S(=O)(=O)N2CCN(C(=O)c3c(C)nn(-c4ccccc4)c3C)CC2)cc1	.	.	-7	2	-3
Cc1ccc2nc(SCC(=O)N3CCCC3)nc(=O)n2c1	-1	-2	-1	11	4
Clc1ccc(N2CCN(c3cnc4ccccc4n3)CC2)cc1	14	46	45*	39	.
Cc1ccc(S(=O)(=O)N2CCOCC2)cc1NC(=O)c1cc2ccccc2oc1=O	.	.	3	8	1
CCOc1ccccc1N1CCN(C(=O)CNC(=O)c2sc3ccccc3c2Cl)CC1	5	-9	0	-3	-6
CCOC(=O)c1sc(NC(=O)c2ccc3nc[nH]c3c2)nc1C	16	19	53*	27	9
COc1cccc(N(CC(=O)Nc2cccnc2)S(C)(=O)=O)c1	-81*	-85	1	11	-1
FC(F)(F)c1ccccc1Cc1c(-c2ccccc2)nc2ccc(Cl)cn12	.	.	17	.	0
COC(=O)c1ccc(CSc2nc3ccccc3c(=O)n2CC(C)C)o1	36	71*	.	1	.
Cc1cccc(OCCn2c(=O)sc3ccccc32)c1	.	.	68*	91*	.
COCC#Cc1cnc2c(c1)C(=O)N([C@H](C)CO)C[C@H](C)[C@H](CN(C)C(C)=O)O2	.	.	0	.	.
O=C(COc1ccccc1)NC(=S)Nc1ccc2c3c(cccc13)CC2	10	9	.	8	.
O=C(COc1ccc(Br)cc1)NCc1cn2ccccc2n1	12	14	.	0	-2
CC1(C)CC(=O)c2sc(NC(=O)c3ccc4ncsc4c3)nc2C1	7	-3	?	28	-1
Brc1ccc(-c2ccc(/C=N/Nc3nncc(-c4ccccc4)n3)o2)cc1	0	-10	.	0	-3
CC(C)N(Cc1nc(-c2ccc(Cl)cc2)no1)C(=O)CN(C)S(=O)(=O)c1ccc(Cl)cc1	38	85*	-11	-13	-2
COc1ccccc1NS(=O)(=O)c1ccc(NC(=O)Cc2cccs2)cc1	14	58*	2	0	-2
O=C(N[C@@H]1CC[C@@H](CCNS(=O)(=O)c2ccccc2)O[C@@H]1CO)c1cccnc1	.	.	-10	.	.
COc1ccc(-c2noc(-c3ccc(Cl)cc3[N+](=O)[O-])n2)cc1OC	25	53*	.	71	21
CCN(CCCNS(=O)(=O)c1ccc2c(c1)CCN2C(C)=O)c1cccc(C)c1	44	69*	-6	-4	-3
CN(C)CCCN(C(=O)/C=C/c1cccs1)c1nc2c(F)cccc2s1	1	-8	.	-51	6
Cc1nn(-c2ccccc2)c(C)c1C(=O)NCCc1ccccc1	13	44	24	88*	-4
SMILES	HSF1 inh	HSF-1 act	esBAF inh	MITF TRPM1 HTS	Wnt bcat act
O=C1C(=Cc2ccc(Br)o2)C(=O)c2ccccc21	.	.	64*	13	.
O=C(CSc1ccccc1)Nc1ccc(N2CCN(c3ccccc3)CC2)c(F)c1	28	55*	-2	.	.
C[C@H]1CN([C@@H](C)CO)C(=O)Cc2cc(NC(=O)Nc3ccccc3)ccc2O[C@H]1CN(C)Cc1ccc(C(=O)O)cc1	.	.	1	.	.
Cc1ccc(S(=O)(=O)N[C@H]2C=C[C@H](CC(=O)N3CCc4ccccc4C3)O[C@H]2CO)cc1	.	.	0	.	.
NC(=Nc1nc(-c2ccccn2)cc2ccccc12)c1ccccn1	57*	57*	.	-62	-4
CO[C@@H]1CN(C)C(=O)c2ccc(NC(=O)C3CCOCC3)cc2OC[C@@H](C)N(Cc2nccs2)C[C@@H]1C	.	.	-3	.	.
Cc1cccc(Oc2coc3cc(O)ccc3c2=O)c1	-3	15	59*	.	9
Cc1ccc(CNc2ccc3c(c2)ncn3C(C)C)cc1	11	10	68*	89*	0
Cc1ccc2c(CN(C)Cc3ccc(OC(F)F)cc3)cc(=O)oc2c1C	2	24	-2	-1	-1
COc1cc2c(cc1OC)C(C)N(S(=O)(=O)c1ccc(C)cc1)CC2 (configuration not stated)	27	60*	-1	-4	2
O=C(C[C@@H]1CC[C@@H](NC(=O)C2CCC2)[C@@H](CO)O1)NCC1CC1	.	.	1	.	.
CCOc1cc(C(=O)NCc2ccccc2)ccc1OCC(=O)N1CCOCC1	-77*	-80	-1	-2	-1
c1ccc(Sc2cnc3ccccc3n2)cc1	14	23	.	70	.
C/C(=N\Nc1nccnc1Cl)c1ccc(O)cc1	1	12	42*	.	5
CC(C)NC(=O)N(C)C[C@@H]1Oc2ncc(C#CC3CCCCC3)cc2C(=O)N([C@H](C)CO)C[C@H]1C	.	.	1	.	.
Cc1nn(-c2ccccc2)nc1C(=O)NNC(=O)c1cccc2ccccc12	1	-3	-3	-13	-1
Cc1cc(C)cc(NC(=O)c2ccc3nc[nH]c3c2)c1	-1	13	24	29	6
COc1ccc(C(=O)NC(=O)Nc2cc(C)ccn2)cc1	-28	-31	-77	-72	-10
COc1ccc(NC(=O)N(C)C[C@H]2OCc3ccccc3-c3c(n(C)c4ccccc34)C(=O)N([C@@H](C)CO)C[C@H]2C)cc1	.	.	5	.	.
CC(=O)N1[C@@H](CO)[C@H](c2ccc(-c3ccccc3)cc2)[C@@H]1CNC(=O)C1CC1	.	.	1	.	.
CC(CN1CCOCC1)OC(=O)C(c1ccccc1)c1ccccc1 (configuration not stated)	-63*	-73	-1	4	.
Cn1c(C(=O)NCc2cccs2)cc2oc3ccccc3c21	13	26	52*	41	11
CCCC(=O)Nc1cc2c(cc1C(=O)c1ccccc1)OCCO2	-8	-10	8	-12	.
CC(C)NC(=O)c1ccc2c3n(nc2c1)-c1ccccc1CO3	-3	-12	-45	-13	18
Cc1cc(OCc2cc(C(=O)N(C)C3CCOC3)no2)cc(C)c1Cl (configuration not stated)	48	64*	83*	77	35*
Cc1ccc2nc(NC(=S)NC(=O)c3cccs3)sc2c1	14	9	51*	21	.
